# Screening results: PubChem BioAssay, several laboratories
# An excerpt weighted towards active compounds, which were near 2.4% of everything screened.
# eIF4E-4G inh: eIF4E–eIF4G protein interaction inhibitors, primary screen, biochemical, uHTS, TR-FRET, eIF4GI fragment; Eukaryotic translation initiation factor 4E (Mus musculus) + Eukaryotic translation …; TR-FRET eIF4E-eIF4GI(517-606) binding, 2 h; inhibition, % at 21.7 µM; hit rate 0.37% among 220,000;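 active = inhibition above about 30%, limit read from the data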
# PfM18AAP inh: PfM18AAP inhibitors, malaria aminopeptidase, primary screen, biochemical, QFRET, recombinant enzyme; M18 aspartyl aminopeptidase (Plasmodium falciparum 3D7); H-Glu-NHMec fluorogenic cleavage; inhibition, % at 7.35 µM; hit rate 1.2% among 290,000;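 active = inhibition above the campaign mean inhibition over all tested compounds plus 3 SD, cut at about 28% in these data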
# MLLE-PAM2 inh: inhibitors of PABP1 MLLE–PAM2 peptide binding, primary screen, biochemical, fluorescence polarization, FITC-PAM2, GST-MLLE; inhibition, % at 20 µM; hit rate 0.36% among 360,000; in the data active = inhibition above about 35%, passing the limit was not always enough
# PERK inh: block of dimerizer-induced PERK translation repression, primary screen, PERK inhibitor project, CHO PERK-DD cells, SEAP luminescence, HTS; AID 1416, 2008; Eukaryotic translation initiation factor 2-alpha kinase 3 (Homo sapiens), Q9NZJ5; hit rate 0.17% among 220,000; inhibition, % at 5.6 µM; CHO PERK-DD fusion, SEAP luminescence translation reporter;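 active = inhibition above the mean inhibition of all tested compounds plus 3 SD, set separately per screening campaign, cut at about 2.9% in these data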;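 note: PERK kinase domain activated by AP20187 dimerizer at 100 nM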
# Target sequence (Q9NZJ5 whole entry, looked up, the tested form may be a part): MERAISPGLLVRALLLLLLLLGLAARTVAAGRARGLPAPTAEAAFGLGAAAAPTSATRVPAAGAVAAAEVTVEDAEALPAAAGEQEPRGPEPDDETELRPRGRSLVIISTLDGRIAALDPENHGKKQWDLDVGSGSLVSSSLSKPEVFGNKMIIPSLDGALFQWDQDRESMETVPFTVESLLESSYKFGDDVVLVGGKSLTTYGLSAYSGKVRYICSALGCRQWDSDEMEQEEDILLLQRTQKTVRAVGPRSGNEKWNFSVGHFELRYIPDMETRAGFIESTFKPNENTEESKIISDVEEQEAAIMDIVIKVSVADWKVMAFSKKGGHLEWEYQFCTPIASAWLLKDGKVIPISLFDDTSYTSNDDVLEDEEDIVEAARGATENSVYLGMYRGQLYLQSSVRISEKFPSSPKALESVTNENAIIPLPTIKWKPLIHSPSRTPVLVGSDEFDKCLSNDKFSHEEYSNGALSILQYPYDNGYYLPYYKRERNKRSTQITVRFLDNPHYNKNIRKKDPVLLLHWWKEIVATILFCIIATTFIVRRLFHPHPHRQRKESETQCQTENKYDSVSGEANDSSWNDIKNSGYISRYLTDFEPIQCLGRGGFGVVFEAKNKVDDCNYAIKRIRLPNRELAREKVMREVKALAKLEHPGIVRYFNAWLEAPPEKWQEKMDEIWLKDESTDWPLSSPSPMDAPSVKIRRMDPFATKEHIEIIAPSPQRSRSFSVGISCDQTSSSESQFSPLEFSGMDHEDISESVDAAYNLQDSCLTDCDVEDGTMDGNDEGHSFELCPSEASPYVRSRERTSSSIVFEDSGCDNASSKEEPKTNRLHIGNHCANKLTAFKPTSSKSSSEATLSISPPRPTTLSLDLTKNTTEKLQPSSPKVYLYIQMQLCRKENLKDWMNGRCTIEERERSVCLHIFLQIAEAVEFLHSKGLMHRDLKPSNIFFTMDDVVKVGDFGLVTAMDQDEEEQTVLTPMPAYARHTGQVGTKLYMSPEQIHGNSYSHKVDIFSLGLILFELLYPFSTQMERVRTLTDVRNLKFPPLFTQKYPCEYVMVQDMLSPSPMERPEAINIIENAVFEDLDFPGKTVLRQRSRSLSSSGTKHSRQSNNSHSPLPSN
# eIF4H FP inh: human eIF4H binding inhibitors, primary screen, translation initiation inhibitor project, biochemical, uHTS, fluorescence polarization. hit rate 0.94% among 290,000. eIF4H fluorescence polarization binding assay. Eukaryotic translation initiation factor 4H (Homo sapiens), Q15056. inhibition, % at 35 µM;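 note: calls also rest on retests at 20 µM and on dose response follow-up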
# PABP FP inh: PABP poly(A) RNA binding inhibitors, primary screen, biochemical, fluorescence polarization, uHTS | AID 2014, 2009 | inhibition, % at 35 µM | hit rate 1% among 290,000;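 note: calls also rest on retests at 20 µM and on dose response follow-up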
# Numbers stand for hits; – = inactive; ? = inconclusive; · = no result shown; + = active, no number; [ ] = another dose, or the depositor's remark. Unless noted, the rule behind the calls is not given here.
SMILES,eIF4E-4G inh,PfM18AAP inh,MLLE-PAM2 inh,PERK inh,eIF4H FP inh,PABP FP inh
O=C(CN1C(=O)/C(=C2/SC(=S)N(CCS(=O)(=O)O)C2=O)c2ccccc21)Nc1cccc(C(F)(F)F)c1,·,·,–,·,·,·
CCOC(=O)COc1ccccc1/C=C\[N+](=O)[O-],–,32,–,–,–,–
c1ccn2cc(-c3ccc4c(c3)OCO4)cc2c1,–,–,–,–,64,–
COC(=O)C1=NN(c2ccccc2OC)C2C(=O)N(c3ccccc3OC)C(=O)C12 (stereo unspecified),–,–,–,–,–,–
O=C1SC(SCc2ccccc2)=N/C1=C\c1ccco1,–,–,–,–,–,–
Cc1ccc(SCC(=O)Nc2ccc(N3CCN(C)CC3)c(F)c2)c(C)c1,–,–,–,–,–,–
CCC(SC1=NCCS1)C(=O)Nc1ccc(S(N)(=O)=O)cc1 (stereo unspecified),–,–,41,–,–,–
CCn1c(/C=C/c2ccc(O)cc2)nc2ccccc2c1=O,·,–,–,·,–,–
[O-][n+]1cccc2cccc(O)c21,·,·,–,·,·,·
CC(OC(=O)Cn1[nH]c(=O)c2ccccc2c1=O)C(=O)Nc1ccccc1[N+](=O)[O-] (stereo unspecified),·,·,–,·,·,·
O=c1oc(/C=C/c2ccc([N+](=O)[O-])s2)nc2ccccc12,·,–,–,·,97,98
C/C(=N\NC(=S)NCc1ccccc1)c1cccc(Br)c1,–,–,–,–,–,–
CN(C(=O)CN1C(=O)c2cccc(N)c2C1=O)C1CCCCC1,·,·,40,·,·,·
Cc1[nH]n(C2=NCCS2)c(=O)c1N=Nc1ccccc1,–,–,40,–,–,–
O=C(COc1cccc([N+](=O)[O-])c1)NN1C(=O)c2ccccc2C1=O,·,–,–,·,–,–
O=C(COc1ccccc1)NCC(=O)N/N=C/c1ccc(O)cc1O,–,–,–,–,–,–
CSCC(C)N1CCC(n2nccc2NC(=O)CCOc2ccccc2)CC1 (stereo unspecified),·,–,–,·,–,17
Nc1nc(C(F)(F)F)cc(=O)n1N,–,–,–,–,–,–
CCCS(=O)(=O)NC(=O)C1(C)CCN(C(=O)/C=C/c2ccccc2)C1 (stereo unspecified),·,·,–,·,·,·
CC(=Nc1ccccc1)C1=C(O)CSC1=O,–,–,–,–,34,52
Cc1onc(-c2c(F)cccc2Cl)c1C(=O)NC1CC1,·,–,–,·,–,–
Oc1[nH]c(N=C2N=c3ccccc3=N2)c2ccccc12,–,–,–,–,80,43
CCN(CC)S(=O)(=O)c1ccc(C(=O)/C=C/c2ccc(-c3ccc([N+](=O)[O-])cc3)o2)cc1,–,28,–,–,?,?
Nc1nc(N)c2cc(CNc3ccc(Cl)c(Cl)c3)ccc2n1,·,·,–,·,·,·
O=C1N/C(=C/c2cccn2-c2ccccc2)C(=O)N1Cc1ccc(F)cc1,–,–,–,–,+,54
SMILES,eIF4E-4G inh,PfM18AAP inh,MLLE-PAM2 inh,PERK inh,eIF4H FP inh,PABP FP inh
CCN(CC)c1ccc(/C=N/NC(=O)c2ccc3nc[nH]c3c2)cc1,87,–,–,–,–,–
COc1ccc(NC(=O)c2cc(C)nc3ccccc23)cc1S(=O)(=O)N1CCOCC1,·,·,–,·,·,·
COc1cc([N+](=O)[O-])cc2sc(NC(=O)C3CC3)nc12,–,–,–,–,–,–
O=C(NCCN1CCOCC1)c1cc2n(n1)C(C(F)(F)F)CC(c1ccc(F)cc1)N2 (stereo unspecified),–,–,–,–,–,–
COc1ccccc1NC(=O)c1ccc(S(=O)(=O)N(C)C)cc1,38[fluorescence artefact?],–,–,–,–,–
C#CCOCCOCCOCCNc1nc(OC)nc(N2CCN(C(=O)[C@H](CCCCN)n3cc(C(N)CO)nn3)CC2)n1 (stereo partly specified),–,·,·,·,60,52
Cc1onc(-c2c(F)cccc2Cl)c1C(=O)NC(=S)Nc1c(C)n(C)n(-c2ccccc2)c1=O,–,–,45,–,–,–
CN(C)c1cccc(C(=O)OCc2cc(=O)oc3cc(O)ccc23)c1,–,–,–,–,88,70
O=C1NC(=O)N2CCSC2(Cc2ccccc2)N1 (stereo unspecified),·,·,41.2,·,·,·
CC[n+]1c(C)n(-c2ccccc2)c2ccc(C(=O)OC)cc21,–,–,–,–,–,69
Cc1nc2cc(C(=O)O)ccc2s1,·,30,39,–,–,–
Cc1cccc(C2N=C(N)Nc3nc4ccccc4n32)c1 (stereo unspecified),–,–,–,–,–,–
COC(=O)C1C2C=CC3(CN(C(C)c4ccc(OC)cc4)C(=O)C13)O2 (stereo unspecified),–,–,–,–,+,54
N#CC(=C=[N-])c1nc2ccccc2nc1-[n+]1cccc(NC(=O)c2ccccc2)c1,–,–,–,–,–,–
O=C(O)CN1C(=O)/C(=C\c2cc(Br)ccc2OCc2ccccc2Cl)SC1=S,·,–,–,·,60,24
O=C(NCc1ccc2c(c1)OCO2)C1CC(=O)N(CCc2ccc(F)cc2)C1 (stereo unspecified),·,–,–,·,–,–
Cc1cc2c(c(=O)o1)C(c1ccc([N+](=O)[O-])o1)C(C#N)=C(N)O2 (stereo unspecified),–,–,–,–,93,62
S=c1[nH]ncn1/N=C/c1ccc(Br)cc1,–,–,–,–,–,–
O=C(Nc1cccc(C(F)(F)F)c1)Oc1ccccc1N1CCOCC1,–,–,–,–,–,–
Cc1ccc(NC(=O)COC(=O)c2c[nH]c3ccccc23)cc1C,·,·,–,·,·,·
CCOC(=O)C(NC(=O)c1ccccc1)C(C)(C)SCc1ccccc1 (stereo unspecified),·,·,–,·,·,·
CCN1CCc2c(sc(NC(=O)c3ccc(C(=O)c4ccccc4)cc3)c2C(N)=O)C1,·,–,–,·,–,–
COC(=O)CCCC1=CC2=C(c3ccccc3)C(=O)C(C)(OC(=O)C3CCCC3)C(=O)C2=CN1CC1CC1 (stereo unspecified),89.4,·,–,·,–,–
CCCCNC(=S)Nc1ccc(OC)nc1,–,–,41,–,?,–
c1cc2c3c(cccc3c1)NC1(CCCC1)N2,·,·,43,·,·,·
FC(F)(F)c1cccc(NC(=S)NNC(=S)NCc2ccccc2)c1,–,–,41,–,–,–
N#CC(c1nc2ccccc2nc1N1CCCC1)S(=O)(=O)c1ccccc1 (stereo unspecified),–,–,–,–,?,?
Cc1ccccc1N=Nc1c(C)[nH]n(-c2ccccc2)c1=O,59,–,·,–,–,–
COc1ccc(C(=O)Oc2ccc(=O)n(-c3ccccc3)n2)cc1,–,–,–,–,–,–
